Here are results for 30 compounds from the supplement of paper PMC6522484.

± gives the standard deviation of the averaged measurements.

For test [1], the system named is DLD1. The experiment in a line: cell viability (CellTiter-Glo) relative to plate median (fraction of plate median); higher = more viable cells. Particulars: 5 µM; treatment time 24 h; reporter: 7TFP. The gist of the method: (§1)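 Two independent replicates were averaged for each reported value. Library compounds were applied at a final 5 µM for 24 h to colorectal cancer cell lines stably expressing lentiviral TCF/Wnt firefly luciferase reporters. Firefly luciferase or CellTiterGlo luminescence from each well was normalised to the plate median.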

A further test concerns HCT116. The test is described as above. The note with it: 5 µM; treatment time 24 h; reporter: TCF4/Wnt. The gist of the method: as §1
Test [2] relates to SW480. The test is described as above. The note with it: 5 µM; treatment time 24 h; reporter: 7TFP. The procedure, abridged: as §1
Test [3] has as its system DLD1. The experiment in a line: TCF/Wnt firefly luciferase reporter signal relative to plate median (fraction of plate median); higher = higher Wnt reporter signal. Particulars: 5 µM; treatment time 24 h; reporter: 7TFP. The procedure, abridged:
as §1

Test [4] relates to SW480. The test is described as above. The note with it: 5 µM; treatment time 24 h; reporter: 7TFP. The procedure, abridged:
as §1

Turning to `COc1cc(O)c(C(=O)/C=C/c2ccc(O)c(OC)c2)c(OC)c1`, the cell viability in the test on DLD1 [1] turned out to be 1.025 ± 0.0071; in the test on HCT116, 1.03 ± 0.083; in the test with SW480 [2], 1.1 ± 0.071. For the same compound, the “TCF/Wnt firefly luciferase reporter signal” value in the test on DLD1 [3] came to 0.882 ± 0.11; in the test with SW480 [4], 0.894 ± 0.037.
Taken in the same sequence, the figures for `CC(=O)O[C@H]1CC[C@]2(C)[C@H]3CC[C@@]4(C)[C@H](c5ccoc5)OC(=O)[C@H]5O[C@]54[C@]3(C)[C@H](OC(C)=O)C[C@H]2C1(C)C` [3beta-ACETOXYDEOXODIHYDROGEDUNIN] were 1.03 ± 0.054, 1.01 ± 0.077, 0.949 ± 0.1, 1.02 ± 0.061 and 1.04 ± 0.028.
The corresponding values for `CC(C)c1cccc(=O)c(O)c1` are 1.11 ± 0.13, 1.07 ± 0.042, 1.1 ± 0.021, 1.03 ± 0.073 and 0.985 ± 0.064.
Taken in the same sequence, the figures for `COC(=O)[C@@]1(C)CCC[C@]2(C)c3ccc(O)c(C(C)C)c3CCC12` (stereo not given in full) were 1.03 ± 0.028, 0.982 ± 0.096, 1.03 ± 0.028, 0.892 ± 0.046 and 0.88 ± 0.049.
`O=C(O)Cc1ccccc1Nc1c(Cl)cccc1Cl`: the values for the cell viability in the test on DLD1 [1], with HCT116 and with SW480 [2] were 0.955 ± 0.078, 0.938 ± 0.037 and 0.96 ± 0.032, respectively. Besides, the “TCF/Wnt firefly luciferase reporter signal” value with DLD1 [3] came to 0.95 ± 0.05; with SW480 [4], 0.848 ± 0.13.
The corresponding values for `COc1cc(OC)c(-c2c(OC)cc(OC)cc2OC)c(OC)c1` are 1.015 ± 0.0071, 0.953 ± 0.14, 1.02 ± 0.014, 0.926 ± 0.018 and 1.01.
In the case of `COc1cc2c(cc1OC)[C@@H]1Cc3ccc(OC)c(OC)c3CN1CC2`, the cell viability in the test with DLD1 [1] was found to be 0.97 ± 0.085; in the test on HCT116, 0.941 ± 0.038; with SW480 [2] it was 0.9275 ± 0.0035. The “TCF/Wnt firefly luciferase reporter signal” value was 1.17 ± 0.18 in the test on DLD1 [3] and 1.03 ± 0.028 in the test with SW480 [4].
Taken in the same sequence, the figures for `CCCCCCCCCCCCCCCC(=O)OC/C=C(C)/C=C/C=C(C)/C=C/C1=C(C)CCCC1(C)C` were 0.986 ± 0.048, 1.07 ± 0.035, 0.9965 ± 0.0021, 0.885 ± 0.1 and 1.01 ± 0.073.
Taken in the same sequence, the figures for `O=C1CCC(N2C(=O)c3ccccc3C2=O)C(=O)N1` (stereo not given) were 0.939 ± 0.1, 0.972 ± 0.04, 0.953 ± 0.03, 1.23 ± 0.16 and 0.887 ± 0.018.
Turning to `NC[C@H]1O[C@H](O[C@H]2[C@H](O)[C@@H](O[C@H]3O[C@H](CO)[C@@H](O)[C@H](N)[C@H]3O)[C@H](N)C[C@@H]2N)[C@H](N)C[C@@H]1O`, the cell viability in the test on DLD1 [1] was determined as 0.854 ± 0.012; in the test on HCT116, 0.922 ± 0.073; with SW480 [2], 0.998 ± 0.06. For the same compound, the entries for the “TCF/Wnt firefly luciferase reporter signal” value in the test with DLD1 [3] and in the test with SW480 [4] were 0.992 ± 0.0042 and 1.05 ± 0.076, respectively.
Turning to `O=C(O)C1=CC(=C(c2ccc(O)c(C(=O)O)c2)c2ccc(O)c(C(=O)O)c2)C=CC1=O`, the results for the cell viability with DLD1 [1], with HCT116 and in the test on SW480 [2] were 1.03 ± 0.14, 1.03 ± 0.028 and 1.06 ± 0.05, respectively. Moreover, the figures for the “TCF/Wnt firefly luciferase reporter signal” value in the test with DLD1 [3] and with SW480 [4] were 0.996 ± 0.09 and 1.01 ± 0.049, respectively.
For `O=c1cc(-c2ccc(O)cc2)oc2cc(O[C@@H]3O[C@H](CO)[C@@H](O)[C@H](O)[C@H]3O)cc(O)c12`, the cell viability with DLD1 [1] stood at 0.924 ± 0.044; in the test on HCT116, 1.06 ± 0.093; in the test on SW480 [2] it was 1 ± 0.038. Besides, the “TCF/Wnt firefly luciferase reporter signal” value in the test on DLD1 [3] was found to be 1.02 ± 0.059; with SW480 [4], 1.07 ± 0.078.
The corresponding values for `C=C[C@@]1(C)CC(=O)[C@]2(O)[C@@]3(C)[C@@H](O)CCC(C)(C)[C@@H]3[C@H](O)[C@H](OC(C)=O)[C@@]2(C)O1` are 1.09 ± 0.099, 0.942 ± 0.069, 1.12 ± 0.021, 1.23 ± 0.05 and 1.14 ± 0.099.
The corresponding values for `CCn1cc(C(=O)O)c(=O)c2cnc(N3CCNCC3)nc21` are 0.976 ± 0.049, 0.943 ± 0.12, 1 ± 0.025, 0.891 ± 0.21 and 0.98 ± 0.13.
Taken in the same sequence, the figures for `COc1ccc(-c2coc3cc(O)cc(O)c3c2=O)cc1` were 1.01 ± 0.065, 0.888 ± 0.016, 1.01 ± 0.044, 0.985 ± 0.16 and 1.05 ± 0.064.
Regarding `NNC(=O)c1ccncc1`, the results for the cell viability in the test with DLD1 [1], in the test on HCT116 and in the test with SW480 [2] were 0.952 ± 0.018, 0.959 ± 0.049 and 0.984 ± 0.051, respectively. The “TCF/Wnt firefly luciferase reporter signal” value was found to be 0.8925 ± 0.00071 in the test with DLD1 [3] and 1.03 ± 0.028 in the test on SW480 [4].
Taken in the same sequence, the figures for `Nc1nc(=O)c2[nH]c(=O)cnc2[nH]1` were 1.01 ± 0.14, 1.06 ± 0.078, 0.954 ± 0.018, 0.981 ± 0.098 and 0.987 ± 0.075.
Taken in the same sequence, the figures for `Nc1c2ccccc2nc2ccccc12` were 0.942 ± 0.071, 0.919 ± 0.11, 1.03 ± 0.021, 1.52 ± 0.54 and 1.01 ± 0.13.
The corresponding values for `N/C(=N\C(=O)c1nc(Cl)c(N)nc1N)NCc1ccccc1` are 0.986 ± 0.035, 0.969 ± 0.17, 0.998 ± 0.031, 1.07 ± 0.16 and 1.04 ± 0.066.
As for `O=[N+]([O-])c1cccc2c(Br)[nH]nc12`, the cell viability in the test with DLD1 [1] was found to be 0.994 ± 0.0057; in the test with HCT116, 1.02 ± 0.021; in the test with SW480 [2], 0.957 ± 0.034. In addition, the “TCF/Wnt firefly luciferase reporter signal” value was found to be 0.984 ± 0.037 in the test with DLD1 [3] and 0.967 ± 0.13 with SW480 [4].
With `C[N+]1(CCCCC[N+]2(C)CCCC2)CCCC1`, the cell viability amounted to 0.998 ± 0.018 in the test on DLD1 [1], 1.01 ± 0.039 in the test with HCT116 and 0.995 ± 0.064 in the test with SW480 [2]. The “TCF/Wnt firefly luciferase reporter signal” value came to 0.888 ± 0.21 in the test on DLD1 [3] and 0.98 ± 0.071 in the test on SW480 [4].
The corresponding values for `C[C@]12CC[C@@H]3c4ccc(O)cc4CC[C@H]3[C@@H]1CC[C@@H]2OC(=O)CCC1CCCC1` are 0.957 ± 0.044, 1.01 ± 0.065, 0.967 ± 0.04, 1.17 ± 0.021 and 1.11.
Taken in the same sequence, the figures for `CCn1cc(C(=O)O)c(=O)c2cc(F)c(N3CCNCC3)nc21` were 1.05 ± 0.064, 0.98 ± 0.071, 1.05 ± 0.083, 1.065 ± 0.0071 and 1.04 ± 0.028.
The corresponding values for `NCCCCNCCCN` are 0.936 ± 0.011, 1.03, 0.958 ± 0.05, 1.12 ± 0.16 and 1.12 ± 0.13.
For `OCCOCCN1CCN(C(c2ccccc2)c2ccc(Cl)cc2)CC1` (stereo not given), the results for the cell viability in the test on DLD1 [1], in the test with HCT116 and in the test with SW480 [2] were 0.978 ± 0.045, 1.07 ± 0.014 and 1.01 ± 0.026, respectively. In addition, the “TCF/Wnt firefly luciferase reporter signal” value with DLD1 [3] worked out at 1.03 ± 0.021; in the test with SW480 [4] it was 1.075 ± 0.0071.
The corresponding values for `Cn1cnc([N+](=O)[O-])c1Sc1ncnc2[nH]cnc12` are 0.95 ± 0.018, 1.02 ± 0.054, 1.13 ± 0.057, 1.03 ± 0.078 and 0.965 ± 0.034.
The corresponding values for `CON` are 1.03 ± 0.093, 1.01 ± 0.046, 0.984 ± 0.018, 0.982 ± 0.04 and 0.981 ± 0.027.
Taken in the same sequence, the figures for `O=C(O)CN1C(=O)c2cccc3cccc(c23)C1=O` were 0.996 ± 0.034, 0.967 ± 0.017, 1.005 ± 0.0071, 0.964 ± 0.12 and 1.09 ± 0.042.
As for `CC(=O)Oc1cc(C)c2c(c1C(OC(C)=O)OC(C)=O)Oc1c(c(C)c(OC(C)=O)c3c1C(OC(C)=O)OC3=O)OC2=O` (stereo not given), the values for the cell viability in the test with DLD1 [1], with HCT116 and in the test with SW480 [2] were 0.969 ± 0.044, 0.975 ± 0.025 and 0.943 ± 0.064, respectively. Also, the “TCF/Wnt firefly luciferase reporter signal” value stood at 0.993 ± 0.081 in the test on DLD1 [3] and 1.18 ± 0.099 in the test with SW480 [4].
The corresponding values for `CC(C)C[C@H]1C(=O)N2CCC[C@H]2C(=O)N1O` [Cyclo(hydroxyleucylprolyl)] are 0.978 ± 0.074, 0.973 ± 0.081, 0.988 ± 0.088, 0.949 ± 0.0042 and 1.05 ± 0.071.
